Results reported in PubChem BioAssay (EPA / NIEHS).
Calls of active or inactive are those of the source. The calls were made as follows: active = hit-call score of the fitted dose curve at least 0.9, where 1 is the maximum; inactive = score below 0.9.

Test: BSK_SAg_SRB: Viability Assessment in the BioMAP Diversity Plus: SAg Assay (AID 2283096);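 also: cells read one day after compound addition; hits may be either gain or loss of signal compared with DMSO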
Details: primary human HUVEC with PBMC
Protocol: BSK_SAg is a cell-based, multiplexed-readout assay that uses umbilical vein endothelium and peripheral blood mononuclear cells, a human vascular primary cell co-culture, with measurements taken at 24 hours after chemical dosing in a 96-well plate.BSK_SAg_SRB is an assay component measured in the BSK_SAg assay. It measures protein content, a form of viability reporter, as detected with absorbance signals by Sulforhodamine staining technology.Data from the assay component BSK_SAg_SRB was analyzed into 1 assay endpoint. This assay endpoint, BSK_SAg_SRB, was analyzed with bidirectional fitting relative to DMSO as the negative control and baseline of activity. Using a type of viability reporter, gain or loss-of-signal activity can be used to understand changes in the signaling. Furthermore, this assay endpoint can be referred to as a primary readout, because this assay has produced multiple assay endpoints where this one serves a signaling function. To generalize the intended target to other relatable targets, this assay endpoint is annotated to the cell morphology intended target family, where the subfamily is cell conformation.
The levels of cell surface (or secreted, indicated by the prefix "s") biomarker endpoints were measured by ELISA. Overt cytotoxicity to cells in confluent adherent cultures (all systems other than the BT system) was assessed by measuring total protein levels using sulforhodamine B (SRB) staining in parallel cultures at the time of biomarker measurements, indicated as SRB endpoints. For proliferation assays for adherent cell types, individual cell types are cultured at sub-confluence and relative cell numbers quantified by SRB staining at time points optimized for each system (48 h: 3C and CASM3C systems; 72 h: BT and HDF3CGF systems; 96 h: SAg system). SRB was performed by staining cells with 0.1% SRB after fixation with 10% TCA and reading wells at 560 nm.Viability and proliferation of PBMC (T cells) was quantified by Alamar Blue reduction for the SAg and BT systems. For PBMC viability (referred to as PBMC Cytotoxicity within the assay endpoint names), cells were plated (75,000/well in a 96-well plate) and then chemical samples added for 1 h before addition of activators, SEB and TSST-1 (20 ng/mL final concentration each). Cells were incubated for 90 h. Then, Alamar Blue (20 uL/well) (Invitrogen, Cat DAL1100) was added for 6 h, and the plates were read with a fluorescence microplate reader at 546/580 nm (excitation/emission). For PBMC proliferation, cells were plated and activated as above but incubated for only 16 h prior to addition of Alamar Blue. Plates were read after 6 h.

Row | SMILES | outcome | AC50
1 | Cc1cnc(C2=NC(C)(C(C)C)C(=O)N2)c(C(=O)O)c1 (stereo not given) | inactive | 
2 | CC(C)C1(C)N=C(c2ncccc2C(=O)O)NC1=O (stereo not given) | inactive | 
3 | OC(c1ccc(Cl)cc1)(c1ccc(Cl)cc1)C(Cl)(Cl)Cl |  | 31.8 µM (active)
4 | CS(=O)(=O)c1ccc(C(=O)C2C(=O)CCCC2=O)c([N+](=O)[O-])c1 | inactive | 
5 | CCSC(=O)N1CCCCCC1 | inactive | 
6 | COP(=S)(OC)SCn1nnc2ccccc2c1=O | inactive | 
7 | COP(=O)(OC)O/C(C)=C/C(=O)N(C)C | inactive | 
8 | CCN(CC)C(=O)C(C)Oc1cccc2ccccc12 (stereo not given) | inactive | 
9 | CN/C(=N\[N+](=O)[O-])NCc1cnc(Cl)s1 | inactive | 
10 | O=C(Nc1ccccc1-c1ccc(Cl)cc1)c1cccnc1Cl | inactive | 
11 | CCNC(=O)NC(=O)C(C#N)=NOC | inactive | 
12 | CCN(CC)c1nc(C)cc(OP(=S)(OC)OC)n1 | inactive | 
13 | COC(=O)N(C(=O)N1CO[C@@]2(C(=O)OC)Cc3cc(Cl)ccc3C2=N1)c1ccc(OC(F)(F)F)cc1 |  | 5.59 µM (active)
14 | CCCCC(C#N)(Cn1cncn1)c1ccc(Cl)cc1 (stereo not given) | inactive | 
15 | O=c1n(Cl)c(=O)n(Cl)c(=O)n1Cl | inactive | 
16 | COC(=O)NC(=S)Nc1ccccc1NC(=S)NC(=O)OC | inactive | 
17 | N#CN=C1SCCN1Cc1ccc(Cl)nc1 | inactive | 
18 | C=CCOC(=O)C(C)(C)OC(=O)c1cc(-n2c(=O)cc(C(F)(F)F)n(C)c2=O)ccc1Cl | inactive | 
19 | CC(C)N1C(=O)N(c2ccccc2)CSC1=NC(C)(C)C |  | 27.8 µM (active)
20 | CCC(C)n1c(=O)[nH]c(C)c(Br)c1=O (stereo not given) | inactive | 

Row | SMILES | outcome | AC50
21 | CCOC(=O)C(C)OC(=O)c1cc(Oc2ccc(C(F)(F)F)cc2Cl)ccc1[N+](=O)[O-] (stereo not given) |  | 14 µM (active)
22 | COCC(=O)N(c1c(C)cccc1C)C(C)C(=O)OC (stereo not given) |  | 26.1 µM (active)
23 | CC1(C)CCC(=Cc2ccc(Cl)cc2)C1(O)Cn1cncn1 (stereo not given) | inactive | 
24 | Nc1c(Cl)c(F)nc(OCC(=O)O)c1Cl | inactive | 
25 | COc1cc(OC)nc(NC(=O)NS(=O)(=O)c2ncccc2OCC(F)(F)F)n1 | inactive | 
26 | COC(=O)NS(=O)(=O)c1ccc(N)cc1 | inactive | 
27 | C=C(C)CN(CC)c1c([N+](=O)[O-])cc(C(F)(F)F)cc1[N+](=O)[O-] |  | 15.2 µM (active)
28 | CO/N=C(/C1=NOCCO1)c1ccccc1Oc1ncnc(Oc2ccccc2Cl)c1F |  | 18.3 µM (active)
29 | Cc1nc(N(C)C)nc(OC(=O)N(C)C)c1C | inactive | 
30 | CCCCOCN(C(=O)CCl)c1c(CC)cccc1CC |  | 28.6 µM (active)
31 | CCCCC(O)(Cn1cncn1)c1ccc(Cl)cc1Cl (stereo not given) | inactive | 
32 | O=C1C2CC=CCC2C(=O)N1SC(Cl)(Cl)Cl (stereo not given) | inactive | 
33 | CCOP(=S)(OCC)Oc1nc(Cl)n(C(C)C)n1 | inactive | 
34 | CS(=O)(=O)c1cc(C(F)(F)F)ccc1C(=O)c1cnoc1C1CC1 | inactive | 
35 | CC1(C)CON(Cc2ccccc2Cl)C1=O | inactive | 
36 | COP(=S)(OC)Oc1ccc([N+](=O)[O-])c(C)c1 | inactive | 
37 | COCC(C)N(C(=O)CCl)c1c(C)csc1C (stereo not given) | inactive | 
38 | CCNP(=S)(OC)O/C(C)=C/C(=O)OC(C)C (stereo not given) | inactive | 
39 | CCOc1cc(C(C)(C)C)ccc1C1COC(c2c(F)cccc2F)=N1 (stereo not given) |  | 22.1 µM (active)
40 | CNC(=O)N(C)c1nnc(C(C)(C)C)s1 | inactive | 
